The source made the active and inactive calls. The calls were made as follows: active = hit-call score of the fitted dose curve at least 0.9, where 1 is the maximum; inactive = score below 0.9.
What was measured:
Details in all cases: mRNA level, 48 h; actives raise or lower the signal
[1] = read-out: Insulin Like Growth Factor 1 (IGF1), IGF1 (gene 3479); assay: LTEA_HepaRG_IGF1: Life Technologies and Expression Analysis (LTEA) Assay for Insulin Like Growth Factor 1 (IGF1) using HepaRG (AID 2283506)
How it was run: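 Differentiated human HepaRG cells were dosed for 48 h in serum-free induction medium with 0.5% DMSO, eight half-log concentrations up to 100 uM, in duplicate. IGF1 mRNA was quantified by qRT-PCR normalized to ACTB, GAPDH, POLR2A; bidirectional fitting versus DMSO.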

[2] = read-out: Intercellular Adhesion Molecule 1 (ICAM1), ICAM1 (gene 3383); assay: LTEA_HepaRG_ICAM1: Life Technologies and Expression Analysis (LTEA) Assay for Intercellular Adhesion Molecule 1 (ICAM1) using HepaRG (AID 2283507)
How it was run: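 ICAM1 transcript levels measured by qRT-PCR, normalized to three housekeeping genes (ACTB, GAPDH, POLR2A), after 48 h chemical exposure of HepaRG cells. Duplicate eight-point half-log series from 100 uM in 0.5% DMSO; gain or loss fitted against vehicle.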

[3] = read-out: Insulin-like growth factor-binding protein 1 (IGFBP1), IGFBP1 (gene 3484); assay: LTEA_HepaRG_IGFBP1: Life Technologies and Expression Analysis (LTEA) Assay for Insulin-like growth factor-binding protein 1 (IGFBP1) using HepaRG (AID 2283508)
How it was run: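 Read-out is qRT-PCR transcript level normalized to three housekeeping genes, fitted in both directions against 0.5% DMSO. Differentiated HepaRG cells received eight half-log concentrations (top 100 uM) in duplicate for 48 h in serum-free induction medium.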

[4] = read-out: Interleukin 6 (IL6), IL6 (gene 3569); assay: LTEA_HepaRG_IL6: Life Technologies and Expression Analysis (LTEA) Assay for Interleukin 6 (IL6) using HepaRG (AID 2283509)
How it was run: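 Differentiated human HepaRG cells, plated 48 h then switched to serum-free induction medium, were exposed in duplicate for 48 h to eight half-log concentrations up to 100 uM in 0.5% DMSO. IL6 mRNA measured by qRT-PCR, normalized to ACTB/GAPDH/POLR2A.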

[5] = read-out: Interleukin 6 Receptor (IL6R), IL6R (gene 3570); assay: LTEA_HepaRG_IL6R: Life Technologies and Expression Analysis (LTEA) Assay for Interleukin 6 Receptor (IL6R) using HepaRG (AID 2283510)
How it was run: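 Differentiated human HepaRG cells, plated 48 h then switched to serum-free induction medium, were dosed in duplicate for 48 h at eight half-log concentrations up to 100 uM in 0.5% DMSO. IL6R mRNA quantified by qRT-PCR, normalized to ACTB/GAPDH/POLR2A; bidirectional fit versus DMSO.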

[6] = read-out: Potassium channel subfamily K member 1 (KCNK1), KCNK1 (gene 3775); assay: LTEA_HepaRG_KCNK1: Life Technologies and Expression Analysis (LTEA) Assay for Potassium channel subfamily K member 1 (KCNK1) using HepaRG (AID 2283511)
How it was run: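 Differentiated human HepaRG cells in serum-free induction medium were exposed in duplicate for 48 h to 8 half-log concentrations up to 100 uM in 0.5% DMSO. KCNK1 mRNA was measured by TaqMan qRT-PCR, normalized to ACTB, GAPDH and POLR2A, and fitted bidirectionally versus DMSO.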

[7] = read-out: Keratin 19 (KRT19), KRT19 (gene 3880); assay: LTEA_HepaRG_KRT19: Life Technologies and Expression Analysis (LTEA) Assay for Keratin 19 (KRT19) using HepaRG (AID 2283512)
How it was run: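 KRT19 transcript measured by TaqMan qRT-PCR, referenced to three housekeeping genes, after HepaRG cells received test chemicals for 48 h. Eight half-log concentrations, top 100 uM, 0.5% DMSO vehicle; increases and decreases both fitted.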

[8] = read-out: Lipase C (LIPC), LIPC (gene 3990); assay: LTEA_HepaRG_LIPC: Life Technologies and Expression Analysis (LTEA) Assay for Lipase C (LIPC) using HepaRG (AID 2283514)
How it was run: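 Differentiated human HepaRG cells in serum-free induction medium were exposed in duplicate for 48 h to eight concentrations (top 100 uM, half-log steps, 0.5% DMSO). LIPC mRNA was quantified by TaqMan qRT-PCR, normalized to ACTB, GAPDH and POLR2A, with bidirectional fitting versus DMSO.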

[9] = read-out: Lipoprotein lipase (LPL), LPL (gene 4023); assay: LTEA_HepaRG_LPL: Life Technologies and Expression Analysis (LTEA) Assay for Lipoprotein lipase (LPL) using HepaRG (AID 2283515)
How it was run: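 Differentiated human HepaRG cells in serum-free induction medium were exposed in duplicate for 48 h to eight half-log concentrations (top 100 uM) in 0.5% DMSO. LPL mRNA was quantified by TaqMan qRT-PCR, normalized to ACTB, GAPDH and POLR2A.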

[10] = read-out: MicroRNA 122 (MIR122), gene 406906; assay: LTEA_HepaRG_MIR122: Life Technologies and Expression Analysis (LTEA) Assay for MicroRNA 122 (MIR122) using HepaRG (AID 2283516); also: the transcript read is the microRNA miR-122
How it was run: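 Differentiated human HepaRG cells were exposed 48 h in serum-free induction medium to eight half-log concentrations (top 100 uM, 0.5% DMSO). Transcript level was measured by TaqMan qRT-PCR, normalized to ACTB, GAPDH and POLR2A, and fitted bidirectionally versus DMSO.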

[11] = read-out: matrix metalloproteinase-10 (MMP10), MMP10 (gene 4319); assay: LTEA_HepaRG_MMP10: Life Technologies and Expression Analysis (LTEA) Assay for matrix metalloproteinase-10 (MMP10) using HepaRG (AID 2283517)
How it was run: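 HepaRG, collagen I, ~100,000 cells/well; serum-free induction medium; 48 h exposure, duplicate, 8-pt half-log to 100 uM, 0.5% DMSO. Readout: TaqMan qRT-PCR, normalized to ACTB/GAPDH/POLR2A; bidirectional fit vs DMSO.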

MYC, MYC (gene 4609) = assay: LTEA_HepaRG_MYC: Life Technologies and Expression Analysis (LTEA) Assay for MYC using HepaRG (AID 2283518)
How it was run: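 MYC transcript changes, up or down relative to 0.5% DMSO, from TaqMan qRT-PCR normalized to three housekeeping genes. Human HepaRG cultures received chemicals for 48 h at eight half-log concentrations up to 100 uM, in duplicate.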

[12] = read-out: matrix metalloproteinase-3 (MMP3), MMP3 (gene 4314); assay: LTEA_HepaRG_MMP3: Life Technologies and Expression Analysis (LTEA) Assay for matrix metalloproteinase-3 (MMP3) using HepaRG (AID 2283519)
How it was run: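 Differentiated human HepaRG cells, plated 48 h on collagen I, were exposed in duplicate for 48 h in serum-free induction medium to eight half-log concentrations up to 100 uM in 0.5% DMSO. MMP3 mRNA was quantified by TaqMan qRT-PCR, normalised to ACTB, GAPDH and POLR2A.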

[13] = read-out: Paternally Expressed 10 (PEG10), PEG10 (gene 23089); assay: LTEA_HepaRG_PEG10: Life Technologies and Expression Analysis (LTEA) Assay for Paternally Expressed 10 (PEG10) using HepaRG (AID 2283520)
How it was run: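 Differentiated HepaRG cells, plated 48 h then switched to serum-free induction medium, were exposed in duplicate for 48 h to eight half-log concentrations topping at 100 uM in 0.5% DMSO. PEG10 mRNA was quantified by TaqMan qRT-PCR, normalised to ACTB, GAPDH and POLR2A.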

[14] = read-out: Protein phosphatase 2A (PPP2R4), PTPA (gene 5524); assay: LTEA_HepaRG_PPP2R4: Life Technologies and Expression Analysis (LTEA) Assay for Protein phosphatase 2A (PPP2R4) using HepaRG (AID 2283522)
How it was run: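 Differentiated HepaRG cells in serum-free induction medium were exposed in duplicate for 48 h to eight concentrations, top 100 uM with half-log dilutions, in 0.5% DMSO. PPP2R4 mRNA was quantified by TaqMan qRT-PCR, normalized to ACTB, GAPDH and POLR2A.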

[15] = read-out: Phosphatase and tensin (PTEN), PTEN (gene 5728); assay: LTEA_HepaRG_PTEN: Life Technologies and Expression Analysis (LTEA) Assay for Phosphatase and tensin (PTEN) using HepaRG (AID 2283523)
How it was run: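 Differentiated human HepaRG cells, plated 48 h then switched to serum-free induction medium, were exposed in duplicate for 48 h to eight half-log concentrations up to 100 uM in 0.5% DMSO. PTEN mRNA measured by TaqMan qRT-PCR, normalized to ACTB/GAPDH/POLR2A, bidirectional fit versus DMSO.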

[16] = read-out: solute carrier (SLC22A1), SLC22A1 (gene 6580); assay: LTEA_HepaRG_SLC22A1: Life Technologies and Expression Analysis (LTEA) Assay for solute carrier (SLC22A1) using HepaRG (AID 2283524)
How it was run: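 Human HepaRG cells were plated 48 h, switched to serum-free induction medium, then exposed in duplicate for 48 h to 8-point half-log series from 100 uM in 0.5% DMSO. SLC22A1 mRNA measured by qRT-PCR, normalized to ACTB/GAPDH/POLR2A, fitted bidirectionally versus DMSO.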

[17] = read-out: Pyruvate Dehydrogenase Kinase 4 (PDK4), PDK4 (gene 5166); assay: LTEA_HepaRG_PDK4: Life Technologies and Expression Analysis (LTEA) Assay for Pyruvate Dehydrogenase Kinase 4 (PDK4) using HepaRG (AID 2283525)
How it was run: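 Differentiated human HepaRG cells, pre-cultured 48 h, were exposed in duplicate for 48 h in serum-free induction medium to eight half-log concentrations up to 100 uM in 0.5% DMSO. PDK4 mRNA was quantified by qRT-PCR, normalized to ACTB, GAPDH and POLR2A, bidirectional fitting versus DMSO.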

[18] = read-out: JUN Transcription Factor, JUN (gene 3725); assay: LTEA_HepaRG_JUN: Life Technologies and Expression Analysis (LTEA) Assay for JUN Transcription Factor using HepaRG (AID 2283513)
How it was run: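 Differentiated HepaRG cells were exposed to chemicals for 48 h in serum-free induction medium, 8 concentrations from 100 uM in half-log steps, 0.5% DMSO vehicle, in duplicate. JUN mRNA was quantified by TaqMan qRT-PCR, normalized to ACTB, GAPDH, POLR2A.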

[19] = read-out: Nuclear factor NF-kappa-B p105 subunit (Homo sapiens) (UniProt P19838); assay: LTEA_HepaRG_NFKB1: Life Technologies and Expression Analysis (LTEA) Assay for Nuclear Factor Kappa B Subunit 1 (NFKB1) using HepaRG (AID 2283521)
How it was run: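 Differentiated human HepaRG cells in serum-free induction medium with 0.5% DMSO were exposed for 48 h to eight half-log concentrations, top 100 uM, in duplicate. NFKB1 mRNA measured by Fluidigm TaqMan qRT-PCR, normalised to ACTB, GAPDH and POLR2A; bidirectional fit versus DMSO.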

Measured: outcome

Chain of Nuclear factor NF-kappa-B p105 subunit (Homo sapiens) (P19838 whole entry, looked up): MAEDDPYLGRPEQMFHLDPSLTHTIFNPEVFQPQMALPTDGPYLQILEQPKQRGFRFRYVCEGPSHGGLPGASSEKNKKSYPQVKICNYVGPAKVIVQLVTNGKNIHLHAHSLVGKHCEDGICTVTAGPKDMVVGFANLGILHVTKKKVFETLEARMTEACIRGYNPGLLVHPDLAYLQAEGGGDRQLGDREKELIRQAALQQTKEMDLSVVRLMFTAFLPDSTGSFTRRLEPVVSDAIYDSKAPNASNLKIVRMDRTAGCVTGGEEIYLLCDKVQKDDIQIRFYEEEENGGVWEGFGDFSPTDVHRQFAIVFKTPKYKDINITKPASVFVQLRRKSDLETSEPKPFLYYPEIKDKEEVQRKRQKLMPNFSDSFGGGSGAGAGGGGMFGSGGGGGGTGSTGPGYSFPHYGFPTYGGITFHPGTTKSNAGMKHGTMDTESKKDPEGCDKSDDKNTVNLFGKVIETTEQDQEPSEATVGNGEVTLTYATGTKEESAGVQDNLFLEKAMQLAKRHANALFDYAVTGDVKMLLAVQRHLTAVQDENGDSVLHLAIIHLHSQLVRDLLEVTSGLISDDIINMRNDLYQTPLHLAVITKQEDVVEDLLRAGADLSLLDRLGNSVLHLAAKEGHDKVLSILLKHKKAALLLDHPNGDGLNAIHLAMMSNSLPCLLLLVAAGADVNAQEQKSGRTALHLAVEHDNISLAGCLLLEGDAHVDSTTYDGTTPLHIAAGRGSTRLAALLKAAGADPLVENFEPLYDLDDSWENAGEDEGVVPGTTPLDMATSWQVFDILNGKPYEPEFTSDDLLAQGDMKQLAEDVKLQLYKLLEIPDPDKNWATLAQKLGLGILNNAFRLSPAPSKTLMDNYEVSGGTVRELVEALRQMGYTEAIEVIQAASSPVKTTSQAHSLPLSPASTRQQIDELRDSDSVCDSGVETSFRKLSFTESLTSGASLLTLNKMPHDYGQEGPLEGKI

Cc1ccc([N+](=O)[O-])cc1N
not listed: [18] | [19]
inactive: all other assays above

C1CNCCN1
inactive: all assays above

Nc1ccc(C(=O)O)cc1
inactive: all assays above

Reference: PubChem BioAssay (EPA / NIEHS)
